Screening results as filed in PubChem BioAssay.
Most compounds without a hit are left out; they make up all but 6.3% or so of the library.
PMK inhibit: inhibitors of Streptococcus pneumoniae phosphomevalonate kinase | purified PMK, PK/LDH-coupled NADH absorbance 340 nm | inhibition, % at 10 µM | 65,000 compounds, 0.49% hits | AID 539;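 active = top-ranked compounds by inhibition in the single 10 µM screen, taking a fixed number of the strongest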;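 note: 0% = full reaction with DMSO carrier and 100% = background rate without enzyme reaction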
Spn MK inh: S. pneumoniae mevalonate kinase inhibition; purified MK, PK/LDH-coupled NADH absorbance 340 nm; inhibition, % at 10 µM; 65,000 compounds, 0.48% hits;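 active = ranked among the strongest by inhibition in the single 10 µM screen, a fixed top-ranked set picked for dose follow-up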
Autofluor 339: intrinsic fluorescence of library compounds, ex339/em460 – biochemical, MLSMR library, data from DPM-DC assay, artefact control, profiling panel; compound autofluorescence, ex339/em460 nm, NADH buffer; stronger effect = higher value; 1 = no-compound wells, NADH background; fluorescence fold increase at 10 µM; 65,000 compounds, 5.5% hits; AID 709;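 active = at 10 µM, mean starting fluorescence two-fold or more over control wells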;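 note: signal is the first read of a kinetic run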
Abs 340nm: absorbance at 340 nm; compound absorbance at 340 nm, fold over control; fold change at 10 µM; 65,000 tested, under 10 active; AID 708;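 active = at 10 µM dose, initial 340 nm absorbance at least 2 fold that of control wells; inactive = change under 2 fold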;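 note: initial absorbance extrapolated from kinetic A340 decline of NADH oxidation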
DPM-DC inhibit: inhibitors of Streptococcus pneumoniae diphosphomevalonate decarboxylase; purified DPM-DC, PK/LDH coupled NADH fluorescence; calls only at 10 µM; 65,000 compounds, 0.49% hits; AID 556;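 active = the 320 compounds with the highest percent inhibition in the single-dose primary screen, excluding strongly autofluorescent ones, cut at about 32% in these data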;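 note: kinetic rate of NADH fluorescence loss reporting ADP formed by the decarboxylase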
NADH enzymes: inhibition of NAD/NADH coupling enzymes, library profiling. coupled PK/LDH NADH assays, four targets. IC50, µM (series often up to 10 µM), without a hit: top-dose inhibition. 65,000 compounds, 0.02% hits;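 active = single-dose screening hits from any of four coupled enzyme assays that gave an IC50 when retested across doses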;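 note: the DPM-DC format reads NADH fluorescence rather than 340 nm absorbance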
* = called active by the depositor; i = inactive; . = no result given; + = active, no number.

SMILES	PMK inhibit	Spn MK inh	Autofluor 339	Abs 340nm	DPM-DC inhibit	NADH enzymes
Nc1ccc(CN2CCN(c3ccc4ccccc4n3)CC2)cc1	7.0	5.0	1.6	1.08	i	4.0%
CC1CN(c2oc(-c3cccs3)nc2C#N)CC(C)O1 (configuration not stated)	14.0	0.0	2.38*	1.07	.	7.0%
Cc1c(OC(=O)CNC(=O)OC(C)(C)C)ccc2c3c(c(=O)oc12)CCC3	3.0	8.0	3.87*	1.04	.	6.0%
O=C(CSc1n[nH]c(-c2ccc(S(=O)(=O)N3CCCCC3)cc2)n1)Nc1nccs1	7.0	5.0	2.61*	1.07	i	10.0%
CCc1cc2c(=O)c(Oc3ccccc3F)c(C)oc2c(CN(C)C)c1O	23.0	2.0	2.22*	1.19	.	13.0%
Cc1[nH]nc2c1C(c1ccccc1)C1=C(CC(C)(C)CC1=O)N2 (configuration not stated)	14.0	8.0	4.37*	1.14	.	11.0%
CCCC1Cc2nc(N3CCCCC3)c(C#N)cc2CO1 (configuration not stated)	10.0	9.0	3.57*	1.03	.	10.0%
O=C1CCCCCN1CP(=O)(O)CN1CCOCC1	6.0	11.0	1.06	1.01	i	8.0%
CCN1CCCC1CNC(=O)c1cc2c(-c3cccc(OC)c3)nn(C)c2s1 (configuration not stated)	9.0	7.0	4.98*	1.04	.	8.0%
CN1C(=O)C2(N=c3ccccc3=N2)c2ccccc21	4.0	2.0	2.09*	1.06	.	3.0%
CSc1ccc(Cl)c(C(=O)OCC(=O)N2CCOCC2)c1	24.0	0.0	1.43	1.01	i	8.0%
Cc1cc(OCCOCCN2CCCC2)ccc1C(C)C	2.0	41.0*	1.14	1.09	i	14.0%
CC1(C)Cc2c(sc3nn[nH]c(=O)c23)CO1	10.0	11.0	1.11	1.09	i	7.0%
COc1ccc(-c2[nH]ncc2-c2cnn(-c3ccccc3)c2)c(O)c1	0.0	7.0	1.09	1.04	i	3.0%
COc1ccc(-c2cc(C(F)(F)F)nc(SCC(=O)Nc3cc(C)on3)n2)cc1	10.0	10.0	2.99*	1.05	i	7.0%
CN(CCc1ccccn1)S(=O)(=O)c1ccccc1F	0.0	16.0	1.04	1.05	i	5.0%
CCn1c(SCC(=O)c2[nH]c(C)c(C(C)=O)c2C)nnc1-c1cccs1	27.0*	5.0	1.06	1.06	i	11.0%
COc1ccc(S(=O)(=O)N2CCCC(C(=O)N3CCOCC3)C2)cc1C (configuration not stated)	5.0	2.0	1.12	1.05	i	2.0%
COC(=O)CSc1nc(N2CCOCC2)c2c(c1C#N)CC(C)(C)N(C)C2	6.0	13.0	2.12*	1.05	i	11.0%
CCC(=O)c1cc(F)c(N2CCN(C(=O)Cc3ccccc3)CC2)cc1C	6.0	3.0	1.15	1.06	i	3.0%
Cc1ccc2c(c1)N(CC(=O)OC(CC(C)C)C(=O)NC1CCCC1)C(=O)CO2 (configuration not stated)	4.0	11.0	1.13	1	i	5.0%
COc1cccc(CSc2nc3sc(C)c(C)c3c(=O)n2Cc2ccco2)c1	3.0	7.0	1.06	1.04	i	3.0%
CC(C(=O)NCc1ccc2c(c1)OCO2)N1c2cccc3cccc(c23)S1(=O)=O (configuration not stated)	16.0	2.0	1.58	0.99	i	8.0%
CCCn1nnc(NC(=O)c2ccco2)n1	6.0	9.0	1.12	1.05	i	9.0%
Cc1nc(SCC(C)C)[nH]c(=O)c1Cc1ccccc1	0.0	7.0	1.04	1.02	i	2.0%
SMILES	PMK inhibit	Spn MK inh	Autofluor 339	Abs 340nm	DPM-DC inhibit	NADH enzymes
CCOc1ccc(S(=O)(=O)NCC2CCCO2)c2cccnc12 (configuration not stated)	0.0	6.0	2.21*	1.02	i	4.0%
Brc1cccc(-c2nnc(SCc3ccon3)n2-c2ccccc2)c1	0.0	0.0	1.09	1.08	i	0.0%
CCN(CC)CCCN(Cc1cc2cc(OC)ccc2[nH]c1=O)C(=O)Nc1ccccc1	16.0	2.0	1.8	0.99	i	7.0%
CCOC(=O)c1ccc2[nH]c3c(c2c1)CN(C)CC3	4.0	4.0	1.14	0.99	i	2.0%
CCCC(=O)Nc1c(C)nn(C(=O)CCC)c1C	0.0	14.0	0.9	1.01	i	6.0%
CCOC(=O)c1[nH]c2ccc(OC)cc2c1NC(=O)CCN1CCc2ccccc2C1	4.0	6.0	2.26*	1.08	.	5.0%
Cc1nc2c(c(=O)n1CC1CCCO1)c1nc3ccccc3nc1n2CC(C)C (configuration not stated)	0.0	13.0	1.45	0.98	i	5.0%
O=C(NCc1cccs1)C1CC(=O)N(c2ccccc2)C1 (configuration not stated)	14.0	3.0	1.05	0.99	i	3.0%
COc1cccc(Nc2ncnc3c2cnn3C)c1	13.0	9.0	1.12	1.04	i	8.0%
Cc1nn(C)cc1C1C2=C(CC(C)(C)CC2=O)OC2=C1C(=O)CC(C)(C)C2	5.0	0.0	1.01	0.99	i	1.0%
Cc1ccc(-n2nc3c(c2NC(=O)c2c(-c4ccccc4Cl)noc2C)CS(=O)(=O)C3)c(C)c1	25.0*	1.0	1.08	1	i	9.0%
CC(=O)C(C)Oc1ccc2c3c(c(=O)oc2c1C)CCCC3 (configuration not stated)	5.0	15.0	3.83*	1.01	.	10.0%
CCCCn1c(NC(=O)c2ccccc2)c(C#N)c2nc3ccccc3nc21	9.0	3.0	3.77*	1.08	.	6.0%
COc1nc(-c2ccccc2)ccc1-c1noc(-c2ccccc2F)n1	8.0	4.0	3.9*	1.05	.	6.0%
Cc1ccc2cc3cc(C(=O)NCCCN4CCCCCC4)oc3nc2c1	0.0	0.0	5.1*	1.11	.	0.0%
N#Cc1c(N2CCCC2)nc(N)c2c(N)nc(N3CCCC3)cc12	5.0	3.0	2.51*	0.97	.	2.0%
O=C(COC(=O)COc1ccc(Nc2ccccc2)cc1)NCc1ccco1	12.0	7.0	1.01	0.98	i	6.0%
O=c1[nH]cnc2nn(-c3ccccc3)nc12	0.0	0.0	1.95	1.06	i	3.0%
COC(=O)C1=C(C)OC(N)=C(C#N)C1c1cc(OC)c(OCC(N)=O)cc1Cl (configuration not stated)	37.0*	48.0*	1.31	1.03	+	41.0%
COCCn1c(Cc2ccccc2)nnc1SCC(=O)NC(C)C	17.0	7.0	1.06	1	i	8.0%
Cc1ccc2nc(-c3ccc(S(=O)(=O)N4CCOCC4)cc3)cn2c1	6.0	9.0	3.02*	1.01	.	4.0%
